CtBP-E1A blk = inhibitors of CtBP/E1A interaction; activity change, % (concentration not given with the values); AlphaScreen GST-E1A/His-CtBP binding, 1536-well; stronger effect = lower value; 340,000 compounds, 0.49% hits; in the data active means activity change below about -65%; inconclusive means mostly about -30% to -63%
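Steps: dispense buffer (Tris pH 8.0, NaCl 300 mM, TCEP 1 mM, BSA, Tween 20); add 5X protein mix (GST-E1A, His-CtBP, 125 nM each); pin 23 nL compound; 2 h at 37 °C, dark; add 5X beads (50 ug/mL); 1 h; read.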
BAZ2B block = BAZ2B (human) inhibition; Q9UIF8; AlphaScreen BAZ2B-H3K14Ac peptide displacement; Potency, µM (top dose mostly 114 µM), most hits filed as inhibitors; 360,000 compounds, 4.4% hits; further: nearly all actives have a fitted effect of over 60% in size
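BAZ2B (50 nM) with biotin-H3(5-23)K14Ac peptide (50 nM) in PBS pH 7.4, 0.01% Tween-20, preformed 30 min, then compound 30 min at room temperature; top concentration 110uM. AlphaScreen streptavidin donor/nickel chelate acceptor beads (10 ug/mL final), 20 min dark, signal read.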
Six1-Eya2 blk = Six1/Eya2 interaction inhibition; AlphaScreen GST-Six1/His-Eya2 binding, biochemical; stronger effect = lower value; activity change, % (no concentration beside the values); 360,000 compounds, 0.56% hits; AID 651725; in the data active means activity change below about -65%; inconclusive means mostly about -30% to -63%
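AlphaScreen with GST-Six1 and His-Eya2 (5X mix: 250 nM and 500 nM), glutathione donor and nickel acceptor beads; buffer 50 mM Tris pH 8.0, 300 mM NaCl, 1 mM TCEP; 1 h at 37 C in the dark.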
JMJD2A Tudor inh = blocks the human JMJD2A Tudor domain; O75164; AlphaScreen JMJD2A-Tudor / H3K4me3 peptide binding; Potency, µM (top dose mostly 114 µM), hits mostly inhibitors; 390,000 compounds, 4.4% hits; AID 504339; further: nearly all actives have a fitted effect of over 50% in size
HP1b binding inh = blocks HP1-beta chromodomain binding to methylated histone tails; Potency, µM (series often up to 114 µM), hits mostly inhibitors; 390,000 compounds, 0.56% hits; AlphaScreen HP1-beta / biotin-H3K9me3 peptide binding; P83916; further: nearly all actives have a fitted effect of over 70% in size
Target sequence (P83916 whole entry, looked up): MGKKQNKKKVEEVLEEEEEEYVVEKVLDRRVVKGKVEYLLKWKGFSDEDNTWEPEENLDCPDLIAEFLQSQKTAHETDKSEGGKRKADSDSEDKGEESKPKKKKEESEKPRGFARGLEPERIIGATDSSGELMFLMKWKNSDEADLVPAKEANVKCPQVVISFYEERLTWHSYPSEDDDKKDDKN
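AlphaScreen: HP1-beta (50 nM) preformed 30 min with biotin-H3(1-18)K9me3 peptide (50 nM) in PBS pH 7.4, 0.01% Tween-20. Compound added for 30 min at RT, then streptavidin donor/nickel chelate acceptor beads (10 ug/mL) for 30 min.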
G9a block = inhibitors of human histone lysine methyltransferase G9a. Q96KQ7. G9a H3K9 monomethylation, AlphaScreen, 2 h. 350,000 compounds, 8.8% hits. Potency, µM (series often up to 102 µM), hits mostly inhibitors. AID 504332; further: nearly all actives have a fitted effect of over 75% in size
Target sequence (Q96KQ7 913-1193 limits assumed): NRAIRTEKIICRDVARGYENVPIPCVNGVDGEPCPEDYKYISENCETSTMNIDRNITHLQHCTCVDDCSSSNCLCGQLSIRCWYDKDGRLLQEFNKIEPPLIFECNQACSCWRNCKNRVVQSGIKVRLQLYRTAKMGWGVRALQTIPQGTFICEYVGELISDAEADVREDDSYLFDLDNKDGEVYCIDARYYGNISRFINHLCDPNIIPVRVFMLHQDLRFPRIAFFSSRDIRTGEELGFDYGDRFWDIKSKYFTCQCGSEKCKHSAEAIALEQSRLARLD
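Signal arises when biotinylated H3K9 peptide, once monomethylated, bridges streptavidin donor and antibody-captured acceptor beads. Enzyme at 20 nM was preincubated 15 min with test compounds; peptide 500 nM and SAM 20 uM then reacted for 2 h.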
Hits are given with their value; n = inactive; u = inconclusive; x = no result shown; ! = repeats disagree; [ ] = another dose, or the depositor's remark. Hits are enriched below; roughly 10% of the tested compounds scored in any of these assays. Unless noted, the call rests on the fitted dose curve; in most records, active means well fitted inhibition curve with a large enough effect; inconclusive means small, poorly fitted or top-dose-only effect; inactive means no such curve, though single readings can be large or run the other way.

SMILES | CtBP-E1A blk | BAZ2B block | Six1-Eya2 blk | JMJD2A Tudor inh | HP1b binding inh | G9a block
COc1ccc(NC2c3ccccc3C(=O)N2c2ccccn2)cc1 (stereo not drawn) | n | 56µM | n | n | n | u
COc1cc(OC)cc(-c2nc3nc(C)c(CCC(=O)Nc4ccc(C)cc4C)c(C)n3n2)c1 | x | n | x | n | n | n
COc1ccc2c(c1)CCC1(C)CC(=O)C(Br)=C21 (stereo not drawn) | n | x | n | x | x | x
CC(=O)N1c2ccccc2CC1C(=O)N1CCN(c2cccc(C)c2C)CC1 (stereo not drawn) | x | n | x | n | n | n[12.7 µM]
O=C1SC(c2ccccc2)=N/C1=C/c1ccco1 | n | n | n | u | n | 50µM
CCOc1ccccc1NC(=O)c1ccc2c(O)c(S(=O)(=O)c3ccccc3)c(=O)[nH]c2c1 | n | x | n | x | x | x
CN(C)S(=O)(=O)c1ccc(C(=O)Nc2ccccc2SCCC#N)cc1 | x | x | n | n | n | 5µM
CCOc1ccc(S(=O)(=O)NCC(c2ccco2)S(=O)(=O)c2cccs2)cc1 (stereo not drawn) | x | n | x | n | n | n
O=c1/c(=C\c2cc([N+](=O)[O-])cc([N+](=O)[O-])c2O)sc2nc3ccccc3n12 | n | 50µM | n | 20µM | u | 6.3µM
CCSc1ncc(Cl)c(C(=O)Nc2c(C(=O)Nc3ccc(Cl)cc3)oc3ccccc23)n1 | x | n | x | n | n | n
CCOC(=O)CCCCC(=O)c1[nH]c(=O)[nH]c1CSc1nc2ccccc2[nH]1 | n | u | n | 79µM | n | 1.6µM
CC1=C(c2ccc(C)c(C)c2)S(=O)(=O)N(Cc2ccc(C(=O)NCc3cccc(C)c3)cc2)C1=O | x | n | x | n | n | n
Cc1ccccc1OCc1ccc(-c2nc(C#N)c(NCc3cccnc3)o2)o1 | x | 32µM | x | 16µM | n | 11µM
Cc1ccc(C)c(N2CCN(C(=O)c3ccc(N4CCOCC4)c([N+](=O)[O-])c3)CC2)c1 | n | u | n | 56µM | 45µM | 45µM
CCOC(=O)c1c(C)sc(-c2c(-c3ccc4c(c3)OCCO4)[nH]c3c2c(=O)n(C)c(=O)n3C)c1O | x | u | x | n | n | n
COC(=O)c1c(C)oc2c1cc(NS(=O)(=O)c1c(C)cc(C)cc1C)c1ccccc12 | x | u | x | n | n | u
CC1CCCCN1C(=O)c1ccc2c(c1)N(Cc1ccc(F)cc1)C(=O)c1ccccc1S2(=O)=O (stereo not drawn) | x | n | x | n | n | n
OCC1(Cc2ccccc2)CCCN(Cc2ccc(-c3ccco3)cc2)C1 (stereo not drawn) | n | 45µM | n | u | n | x
O=C1c2oc3ccc(F)cc3c(=O)c2C(c2ccncc2)N1CCN1CCOCC1 (stereo not drawn) | x | n | x | x | x | 50µM
Cc1cccc(OCCCSc2nc(-c3ccc(C(C)(C)C)cc3)nc3cc(=O)[nH]n23)c1C | x | 56µM | x | 25µM | n | n
CN(C)c1ccc(C(=O)Nc2nnc(C3=COCCO3)o2)cc1 | n | x | u | 79µM | n | n
Cc1ccc(N2CCN(S(=O)(=O)c3ccc(-n4cnnn4)cc3)CC2)c(C)c1 | n | n | n | n | n | n
N#CCc1c(C#N)c(N)nc(N2CCN(S(=O)(=O)c3ccccc3)CC2)c1C#N | n | n | n | n | n | u
Cc1ccccc1Nc1nnc(SCC(=O)Nc2ncc(C(F)(F)F)cc2Cl)s1 | n | n | n | n | n | n
Cc1nc(N)sc1-c1csc(Nc2ccc(Cl)cn2)n1 | u | u | u | u | u | 10µM
SMILES | CtBP-E1A blk | BAZ2B block | Six1-Eya2 blk | JMJD2A Tudor inh | HP1b binding inh | G9a block
O=C(CN1C(=O)C2CCCCN2c2ccc(C(=O)N3CCCC3)cc21)NCc1ccccc1F (stereo not drawn) | x | n | x | n | n | n
CCn1c(SC(=O)NC2CCCCC2)nnc1-c1cccs1 | n | n | n | 4.47µM | 22.4µM | u
CCc1ccc(NS(=O)(=O)c2[nH]ncc2C(=O)OC)cc1 | x | u | x | 56µM | n | 2.5µM
CC(C)N1CSC(=S)N(Cc2ccccc2)C1 | n | n | n | n | n | 31.6µM
CCc1ccc(S(=O)(=O)c2nnn3c2nc(Nc2ccc(C)c(Cl)c2)c2sccc23)cc1 | x | n | x | n | n | n
O=C1CC(c2ccccc2)Sc2ccccc2N1Cc1ccc(F)cc1 (stereo not drawn) | x | n | x | n | n | n
CCCN(CCC)C(=O)Cn1c(SCc2cccc(C(F)(F)F)c2)nc2cccnc21 | x | n | x | n | n | n
CC(C(=O)NC1C(=O)N2C(C(=O)O)=C(CSc3nnnn3C)CSC12)n1cc(Br)cn1 (stereo not drawn) | n | 50µM | n | n | n | 28µM
Cc1ccc(S(=O)(=O)c2nc(-c3cccs3)oc2SCc2ccc(F)cc2)cc1 | x | n | x | n | n | n
O=C(Cn1cnc([N+](=O)[O-])n1)N/N=C/c1cccc2ccccc12 | n | n | n | n | n | 45µM
Nc1ccc2c(c1)Cc1cc(N)c(Br)cc1-2 | n | x | n | 50µM | u | x
O=C(O)c1cc(-c2ccc(C(F)(F)F)cc2)nc2n[nH]c(-c3ccccc3)c12 | x | n | x | n | n | n
Cc1ccc(C(=O)Oc2c(S(=O)(=O)c3ccccc3)c(C)nn2-c2ccccc2)cc1 | x | u | x | 14µM | n | u

Screens from PubChem.
